PubChem BioAssay (NCI)
Compounds without any hit were thinned out: in the full panel of roughly 83,000, 20% have a hit.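 The test compound was applied at a single concentration to cells in 96-well plates for 48 hours, and percent growth was recorded.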 The source made the active and inactive calls. How the source made its calls: active means growth percent below 10; inactive means the rest.

Assays:
Experiment in all cases: NCI-60 one-dose screen, 48 h (100 = growth as untreated, 0 = no growth, -100 = all killed)
HCT-15 colon = settings: 10 µM unless noted
SNB-75 CNS = settings: 10 µM
SNB-19 CNS = settings: 10 µM unless noted
U251 CNS = settings: 10 µM unless noted
PC-3 prostate = settings: 10 µM unless noted
SK-MEL-5 melanoma = settings: 10 µM unless noted
UACC-62 melanoma = settings: 10 µM unless noted
LOX IMVI melanoma = settings: 10 µM unless noted
SK-MEL-28 melanoma = settings: 10 µM unless noted
SK-MEL-2 melanoma = settings: 10 µM unless noted
EKVX NSCLC = settings: 10 µM unless noted
SN12C renal = settings: 10 µM unless noted
TK-10 renal = settings: 10 µM unless noted
CAKI-1 renal = settings: 10 µM unless noted
A498 renal = settings: 10 µM unless noted
CCRF-CEM leukemia = settings: 10 µM unless noted
MOLT-4 leukemia = settings: 10 µM unless noted
UO-31 renal = settings: 10 µM unless noted
ACHN renal = settings: 10 µM unless noted

Measured: growth

COc1cc(C2CC(c3ccc4c(c3)OCO4)=NN2C=O)cc(OC)c1OC (centres undefined)
active: SNB-75 CNS -13.5% | CAKI-1 renal 6.42%
inactive: HCT-15 colon 33.5% | SNB-19 CNS 42.8% | U251 CNS 32% | PC-3 prostate 47.9% | SK-MEL-5 melanoma 17.2% | UACC-62 melanoma 40.9% | LOX IMVI melanoma 34.5% | SK-MEL-28 melanoma 50.6% | SK-MEL-2 melanoma 31.3% | EKVX NSCLC 37.9% | SN12C renal 46.3% | TK-10 renal 53.2% | A498 renal 31.2% | CCRF-CEM leukemia 24.5% | MOLT-4 leukemia 45%

CN(C)CCCC(C#N)c1ccccc1 (centres undefined)
inactive: HCT-15 colon 103% | SNB-75 CNS 88.5% | SNB-19 CNS 103% | U251 CNS 105% | PC-3 prostate 99.1% | SK-MEL-5 melanoma 108% | UACC-62 melanoma 102% | LOX IMVI melanoma 103% | SK-MEL-28 melanoma 119% | SK-MEL-2 melanoma 109% | EKVX NSCLC 118% | SN12C renal 101% | UO-31 renal 104% | TK-10 renal 100% | CAKI-1 renal 117% | A498 renal 107% | CCRF-CEM leukemia 105% | MOLT-4 leukemia 91.6%

Cc1ccc(Nc2nnc(-c3ccc(Cl)cc3)o2)c(C)c1
inactive: HCT-15 colon 44.7% | SNB-75 CNS 78.7% | SNB-19 CNS 95.8% | U251 CNS 83.8% | PC-3 prostate 92.1% | SK-MEL-5 melanoma 92.7% | UACC-62 melanoma 70.8% | LOX IMVI melanoma 75.9% | SK-MEL-28 melanoma 76.8% | SK-MEL-2 melanoma 67.9% | SN12C renal 97.7% | UO-31 renal 82.6% | TK-10 renal 102% | ACHN renal 95.7% | CAKI-1 renal 89.6% | A498 renal 81.6% | CCRF-CEM leukemia 83.3% | MOLT-4 leukemia 61.7%

COc1ccc2c(c1)cn1c3ccc(OC)cc3[nH]c(=O)c21
inactive: SNB-75 CNS 59.1% | SNB-19 CNS 12.3% | UACC-62 melanoma 29.9% | SK-MEL-28 melanoma 61% | EKVX NSCLC 48.5% | A498 renal 41.2%
active: HCT-15 colon -84.4% | U251 CNS -90.3% | PC-3 prostate -72.7% | SK-MEL-5 melanoma 4.14% | LOX IMVI melanoma -79.5% | SK-MEL-2 melanoma -50.3% | SN12C renal -11.8% | UO-31 renal -74.8% | TK-10 renal -89.6% | ACHN renal -98.3% | CCRF-CEM leukemia -64.8% | MOLT-4 leukemia -41.6%

CNc1ccc(Br)c2c1C(=O)c1ccccc1C2=O
inactive: HCT-15 colon 98.2% | SNB-75 CNS 96.7% | SNB-19 CNS 110% | U251 CNS 103% | PC-3 prostate 94.5% | SK-MEL-5 melanoma 110% | UACC-62 melanoma 95.8% | LOX IMVI melanoma 102% | SK-MEL-28 melanoma 115% | SK-MEL-2 melanoma 129% | EKVX NSCLC 115% | SN12C renal 102% | UO-31 renal 86.1% | ACHN renal 104% | CAKI-1 renal 100% | A498 renal 93.3% | CCRF-CEM leukemia 86.1% | MOLT-4 leukemia 94.7%

CC(=O)Nc1scc[n+]1Cc1ccccc1
inactive: HCT-15 colon 101% | SNB-75 CNS 106% | SNB-19 CNS 110% | U251 CNS 106% | PC-3 prostate 94.2% | SK-MEL-5 melanoma 117% | UACC-62 melanoma 114% | LOX IMVI melanoma 87.9% | SK-MEL-28 melanoma 109% | EKVX NSCLC 103% | SN12C renal 111% | UO-31 renal 91.1% | TK-10 renal 113% | ACHN renal 107% | CAKI-1 renal 87.4% | A498 renal 112% | CCRF-CEM leukemia 90.1% | MOLT-4 leukemia 94.1%

CC(=O)Nc1ccc(S(=O)(=O)n2ccc(-c3ccc4c(c3)CCC(C)(C)O4)n2)cc1
inactive: HCT-15 colon 59.3% | SNB-75 CNS 81.4% | SNB-19 CNS 73.3% | U251 CNS 66% | PC-3 prostate 44.4% | SK-MEL-5 melanoma 26.3% | UACC-62 melanoma 62.4% | LOX IMVI melanoma 64.1% | SK-MEL-28 melanoma 93.1% | SK-MEL-2 melanoma 53.5% | SN12C renal 89% | UO-31 renal 67.9% | TK-10 renal 55.1% | ACHN renal 79.3% | CAKI-1 renal 48.8% | A498 renal 21.9% | CCRF-CEM leukemia 55.4% | MOLT-4 leukemia 50.7%

COc1cc(C2C3=C(COC3=O)Nc3cc4c(cc32)CCC4)cc2c1OCO2 (centres undefined)
active: SK-MEL-5 melanoma -42.4%
inactive: HCT-15 colon 14.8% | SNB-75 CNS 46.3% | SNB-19 CNS 42.9% | U251 CNS 27.5% | PC-3 prostate 20.4% | UACC-62 melanoma 43.7% | LOX IMVI melanoma 13.9% | SK-MEL-28 melanoma 59.1% | SK-MEL-2 melanoma 54.4% | EKVX NSCLC 45.4% | SN12C renal 30.9% | UO-31 renal 53.5% | TK-10 renal 67.4% | CAKI-1 renal 37.2% | A498 renal 25.6% | CCRF-CEM leukemia 10.3% | MOLT-4 leukemia 19.6%

C=C1CCC2C3(C)COC(c4ccc(N(C)C)cc4)OC3CCC2(C)C1C/C=C1/C(=O)OCC1O (centres undefined)
active: PC-3 prostate 9.17% | CCRF-CEM leukemia -41.6%
inactive: HCT-15 colon 57.6% | SNB-75 CNS 73.8% | SNB-19 CNS 85.9% | U251 CNS 51.1% | SK-MEL-5 melanoma 60.7% | UACC-62 melanoma 63.1% | LOX IMVI melanoma 11.9% | SK-MEL-28 melanoma 94.9% | SK-MEL-2 melanoma 45.1% | EKVX NSCLC 85.7% | SN12C renal 44.9% | UO-31 renal 54.2% | TK-10 renal 94.3% | ACHN renal 79.3% | A498 renal 109% | MOLT-4 leukemia 37.7%

S=C1CC(=S)NC(=S)N1
inactive: HCT-15 colon 116% | SNB-75 CNS 92.5% | SNB-19 CNS 96.1% | U251 CNS 103% | PC-3 prostate 107% | SK-MEL-5 melanoma 105% | UACC-62 melanoma 100% | LOX IMVI melanoma 94.6% | SK-MEL-28 melanoma 108% | SK-MEL-2 melanoma 107% | EKVX NSCLC 107% | SN12C renal 96.1% | UO-31 renal 88% | TK-10 renal 110% | CAKI-1 renal 101% | A498 renal 90.2% | CCRF-CEM leukemia 105% | MOLT-4 leukemia 95.3%

CCCOC(=O)n1cccc1
inactive: HCT-15 colon 107% | SNB-75 CNS 75.4% | SNB-19 CNS 100% | U251 CNS 107% | PC-3 prostate 91.6% | SK-MEL-5 melanoma 109% | UACC-62 melanoma 91.5% | LOX IMVI melanoma 89.8% | SK-MEL-28 melanoma 116% | SK-MEL-2 melanoma 118% | EKVX NSCLC 99.7% | SN12C renal 94.2% | TK-10 renal 110% | CAKI-1 renal 108% | A498 renal 106% | CCRF-CEM leukemia 99.2% | MOLT-4 leukemia 117%

COc1ccc2c(c1)NC1=C(C(=O)OC1)C2c1cc(OC)c2c(c1)OCO2 (centres undefined)
active: SK-MEL-5 melanoma -55.1%
inactive: HCT-15 colon 16.5% | SNB-75 CNS 53.6% | SNB-19 CNS 37.3% | U251 CNS 21.1% | PC-3 prostate 24.3% | UACC-62 melanoma 50.8% | LOX IMVI melanoma 19% | SK-MEL-28 melanoma 66.9% | SK-MEL-2 melanoma 54.6% | EKVX NSCLC 52.2% | SN12C renal 26.4% | UO-31 renal 57.5% | TK-10 renal 58.3% | CAKI-1 renal 43.4% | A498 renal 18.5% | CCRF-CEM leukemia 10.1% | MOLT-4 leukemia 11.6%

Oc1ccccc1/C=N/NC(=S)NC1CC2C=CC1C2 (centres undefined)
inactive: HCT-15 colon 35.5% | SNB-75 CNS 105% | SNB-19 CNS 82.3% | U251 CNS 59.4% | PC-3 prostate 75.6% | SK-MEL-5 melanoma 78.3% | UACC-62 melanoma 82.9% | LOX IMVI melanoma 44.9% | SK-MEL-28 melanoma 83.1% | EKVX NSCLC 95.3% | SN12C renal 92.8% | UO-31 renal 49.8% | TK-10 renal 103% | ACHN renal 73.6% | CAKI-1 renal 67.1% | A498 renal 96.2% | CCRF-CEM leukemia 49.5% | MOLT-4 leukemia 56.6%

CC(C)(C)OC(=O)NCCc1ccc(N=C=S)cc1
inactive: HCT-15 colon 55.9% | SNB-75 CNS 42.4% | SNB-19 CNS 84.7% | U251 CNS 75.4% | PC-3 prostate 66.3% | SK-MEL-5 melanoma 86.1% | UACC-62 melanoma 54.8% | LOX IMVI melanoma 56% | SK-MEL-28 melanoma 69% | SK-MEL-2 melanoma 53.8% | EKVX NSCLC 89.7% | SN12C renal 90.6% | UO-31 renal 62.7% | ACHN renal 80.3% | A498 renal 70.2% | CCRF-CEM leukemia 30.2% | MOLT-4 leukemia 69%

COC(=O)C1CCCN1C(=O)[C@@H]1CCCN1C(=O)[C@H](Cc1c[nH]c2ccccc12)NC(=S)Nc1cc(C(F)(F)F)cc(C(F)(F)F)c1 (some centres undefined)
inactive: HCT-15 colon 40% | SNB-75 CNS 55.1% | SNB-19 CNS 49.7% | U251 CNS 35.9% | PC-3 prostate 20.4% | SK-MEL-5 melanoma 58.1% | UACC-62 melanoma 63.6% | LOX IMVI melanoma 36.1% | SK-MEL-28 melanoma 80.9% | SK-MEL-2 melanoma 67.5% | EKVX NSCLC 49.8% | SN12C renal 65.5% | UO-31 renal 49.7% | TK-10 renal 56.7% | CAKI-1 renal 33.7% | A498 renal 65.4% | CCRF-CEM leukemia 24% | MOLT-4 leukemia 27%

COc1ccc2c(c1)OC1=C(C(=O)OC1)C2c1cc(OC)c2c(c1)OCO2 (centres undefined)
inactive: HCT-15 colon 19.2% | SNB-75 CNS 36.5% | SNB-19 CNS 29% | U251 CNS 19.9% | PC-3 prostate 22% | UACC-62 melanoma 39.7% | LOX IMVI melanoma 17.2% | SK-MEL-28 melanoma 64.4% | SK-MEL-2 melanoma 43.2% | EKVX NSCLC 51.2% | SN12C renal 23.8% | UO-31 renal 41.6% | TK-10 renal 47.3% | CAKI-1 renal 42.7% | A498 renal 24.2% | CCRF-CEM leukemia 16.3%
active: SK-MEL-5 melanoma -54.3% | MOLT-4 leukemia 5.79%

Fc1ccc(Nc2ncnc3ccc(-c4cnc5[nH]ccc5c4)cc23)cc1Cl
inactive: HCT-15 colon 31.1% | SNB-19 CNS 40.7% | PC-3 prostate 27.5% | SK-MEL-5 melanoma 21% | UACC-62 melanoma 44.8% | SK-MEL-2 melanoma 29.9% | EKVX NSCLC 14.8% | A498 renal 77.4% | CCRF-CEM leukemia 40% | MOLT-4 leukemia 45.6%
active: SNB-75 CNS -65.2% | U251 CNS -68.2% | LOX IMVI melanoma -44.4% | SN12C renal -14.2% | UO-31 renal -73.8% | ACHN renal -66.7%

Nc1cccc(Cl)c1N
inactive: HCT-15 colon 96.5% | SNB-75 CNS 76.9% | SNB-19 CNS 116% | U251 CNS 110% | PC-3 prostate 90.8% | SK-MEL-5 melanoma 104% | UACC-62 melanoma 108% | LOX IMVI melanoma 86.6% | SK-MEL-28 melanoma 119% | EKVX NSCLC 92% | SN12C renal 112% | UO-31 renal 71.2% | TK-10 renal 93% | ACHN renal 90.4% | CAKI-1 renal 96.4% | A498 renal 114% | CCRF-CEM leukemia 71% | MOLT-4 leukemia 93.1%
